BAZ2B block: inhibitors of human BAZ2B bromodomain; Q9UIF8; AlphaScreen BAZ2B-H3K14Ac peptide displacement; Potency, µM (doses to about 114 µM), actives largely listed as inhibitors; 360,000 compounds, 4.4% hits; further: nearly all actives have a fitted effect of over 60% in size
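AlphaScreen displacement: compounds (up to 110uM) incubated 30 min at room temperature with a preformed 50 nM BAZ2B/50 nM biotinylated H3K14Ac peptide complex in PBS pH 7.4 with Tween-20. Donor and acceptor beads at 10 ug/mL final added, 20 min light-protected before reading.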
JMJD2A Tudor: blocks the human JMJD2A Tudor domain. O75164. AlphaScreen JMJD2A-Tudor / H3K4me3 peptide binding. Potency, µM (highest dose often 114 µM), most hits filed as inhibitors. 390,000 compounds, 4.4% hits; further: nearly all actives have a fitted effect of over 50% in size
HP1b binding inh: HP1-beta chromodomain-methylated histone interaction inhibition; P83916; AlphaScreen HP1-beta / biotin-H3K9me3 peptide binding; Potency, µM (titrated, usually from 114 µM), hits mostly inhibitors; 390,000 compounds, 0.56% hits; AID 540317; further: nearly all actives have a fitted effect of over 70% in size
Target sequence (P83916 whole entry, looked up): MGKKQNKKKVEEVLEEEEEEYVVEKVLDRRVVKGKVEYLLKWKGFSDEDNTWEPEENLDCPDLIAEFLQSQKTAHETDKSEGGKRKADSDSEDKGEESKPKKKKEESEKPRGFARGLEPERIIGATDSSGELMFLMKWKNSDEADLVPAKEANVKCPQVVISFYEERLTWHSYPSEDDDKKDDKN
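Compound inhibition of the preformed complex between 50 nM HP1-beta and 50 nM biotinylated H3K9me3 peptide was read by AlphaScreen. Buffer was PBS pH 7.4 with 0.01% Tween-20. Incubations ran 30 min at room temperature, with 10 ug/mL donor/acceptor beads.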
GLS inhibitor: blocks human kidney-isoform glutaminase activity | O94925 | GLS enzymatic activity, qHTS titration | Potency, µM (titrated, usually from 45.5 µM), usual class: inhibitors | 410,000 compounds, 0.21% hits
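Two-point fluorescence kinetic (t0, 30 min RT) for hKGA; glutamate detected via glutamate oxidase–HRP–Amplex Red. Substrate: 1 mM L-glutamine solution; buffer 45 mM KH2PO4, pH 8.2.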
G9a inh: blocks human histone lysine methyltransferase G9a; Potency, µM (series often up to 102 µM), usual class: inhibitors; Q96KQ7; 350,000 compounds, 8.8% hits; G9a H3K9 monomethylation, AlphaScreen, 2 h; further: nearly all actives have a fitted effect of over 75% in size
Target sequence (Q96KQ7 913-1193 limits assumed): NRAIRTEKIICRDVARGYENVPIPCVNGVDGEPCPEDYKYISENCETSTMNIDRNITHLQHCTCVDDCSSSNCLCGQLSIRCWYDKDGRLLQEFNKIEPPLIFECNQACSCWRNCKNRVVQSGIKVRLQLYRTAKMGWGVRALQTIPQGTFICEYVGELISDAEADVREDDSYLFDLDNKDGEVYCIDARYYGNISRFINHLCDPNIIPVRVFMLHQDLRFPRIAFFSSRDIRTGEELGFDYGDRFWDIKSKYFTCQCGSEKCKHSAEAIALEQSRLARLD
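Methyltransferase reactions run at room temperature for 2 h (20 nM enzyme, 500 nM biotin-H3K9 peptide, 20 uM SAM) after a 15 min compound preincubation; product detected by AlphaScreen beads and anti-H3K9me1 antibody.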
Numbers stand for hits; 0 = inactive; ? = inconclusive; - = no result shown; [ ] = remark or other dose. In the library only some 10% were active in any assay of this set; here they are far more common. The call rests on the fitted dose curve; in most records, active means well fitted curve in the direction sought with a large enough effect; inconclusive means small, poorly fitted or top-dose-only effect, or another doubt; inactive means no such curve, though single readings can be large; an effect the other way counts as inactive or inconclusive.

SMILES	BAZ2B block	JMJD2A Tudor	HP1b binding inh	GLS inhibitor	G9a inh
O=C(CSc1nnc(-c2ccccc2)n1-c1ccc(Cl)cc1)NNC(=S)Nc1ccccc1	0	0	0	0	10µM
COc1ccc(-c2ccc(OC)c(OC)c2OC)c(OC)c1OC	-	0	0	0	-
C=CCNC(=O)c1ccccc1NC(=O)c1ccccc1N(C)S(C)(=O)=O	0	0	0	0	50µM
COc1ccc(-c2nc3c(Cl)cc(C(F)(F)F)cn3c2Cc2cccc(Cl)c2)cc1OC	-	-	-	0	-
Cc1ccccc1NC(=O)c1ccc(S(=O)(=O)N2CCCC2)cc1	0	0	0	0	0
COc1cc(/C=C/C(=O)O)cc(OC)c1O	-	0	0	0	-
CCn1c(SCC(=O)NCc2ccco2)nc2c(c1=O)SC(C)C2 (configuration not stated)	0	0	0	0	14µM
O=C(Nc1ccc(S(=O)(=O)N2CCOCC2)cc1)c1c(F)cccc1F	0	0	0	0	35.5µM
CCOC(=O)c1c(C)n(CCOc2ccccc2)c2ccc(O)cc12	0	0	0	0	4µM
O=C(CCS(=O)(=O)c1ccccc1)Nc1nc(-c2cccs2)cs1	0	0	0	0	50µM
COc1cnc(-c2ccccn2)nc1Sc1c(Cl)cccc1Cl	0	0	0	0	0[12.7 µM]
COC(=O)c1c(C)[nH]c(C)c1-c1cccc([N+](=O)[O-])c1	?	0	0	0	56.2µM
O=C1CN(C(=O)c2cc3ccccc3oc2=O)C(c2ccccc2)c2cc(F)ccc2N1 (configuration not stated)	0	0	0	0	0
N#CC1=C(N)SC(N)=C(C#N)C1Cc1ccccc1	0	?	0	0	?
COc1ccccc1CCNC(=O)CSc1ccc(-c2ccco2)nn1	50.1µM	0	0	0	28.2µM
CN1CCC(N(C)CC(O)c2ccccc2)CC1 (configuration not stated)	50µM	3.5µM	0	0	8.9µM
Nc1c(-c2ccccc2)nc(Cl)nc1-c1ccccc1	0	0	0	0	0
Cc1ccc(-c2ccc(=O)[nH]n2)cc1	0	0	0	0	0
Cc1ccc(Sc2ncccc2[N+](=O)[O-])cc1	?	45µM	?	0	?
COc1cccc(N=Nc2ccc3ccccc3c2O)c1	1.6µM	2.8µM	?	0	-
Cc1cc(-c2n[nH]c(=S)n2/N=C/c2sccc2C)n[nH]1	?	3.2µM	?	0	1.3µM
Cc1cc(S(=O)(=O)c2ccc([N+](=O)[O-])cn2)ccc1Br	-	0	0	0	-
COc1ccc(-c2nsc(SCC(=O)Nc3cc(C)on3)n2)cc1	0	?	?	0	3.5µM
COC(=O)c1ccc(NC(=O)CC(=O)Nc2ccc(C(=O)OC)cc2)cc1	0	?	0	0	0
Cc1cc(C)c2c(n1)sc1c(=O)n(Cc3ccc(F)cc3)cnc12	0	0	0	0	0
SMILES	BAZ2B block	JMJD2A Tudor	HP1b binding inh	GLS inhibitor	G9a inh
CCN1C(C)=C(C)S/C1=C1\SC(=S)N(C2CCCCC2)C1=O	0	0	0	0	0
Cc1nc2ccc(NC(=S)NC3CC3)cc2nc1C	0	0	0	0	0
Cc1ccc(-c2c3c([nH]c(=S)c2C#N)CCCC3)o1	50µM	40µM	?	?	4.5µM
Clc1ccc(CN2CCN(/N=C/c3ccco3)CC2)cc1	?	?	?	0	50µM
CC(C(=O)Nc1ccc2c(c1)OCO2)N1CCN(C)CC1 (configuration not stated)	45µM	0.79µM	22µM	0	14µM
CCN1CCN(CC(=O)n2c3c(c4ccccc42)CC(C)CC3)CC1 (configuration not stated)	0	?	0	0	0
CCCCCC(=O)N1C[C@@H](O)[C@H](n2cc(COC(=O)c3ccccc3)nn2)C[C@@H]1c1ccc(C)cc1	-	-	-	0	-
O=C(N/N=C\c1cccnc1)c1cc(-c2ccc(Cl)s2)[nH]n1	50µM	56µM	0	0	32µM
CCOC(=O)C1(CC2CC2)CCN(C(=O)c2cc(C)nc3ccc(CC)cc23)CC1	0	0	0	0	?
O=C(NNC(=O)C12CC3CC(CC(Br)(C3)C1)C2)c1ccccc1F	-	0	0	0	-
COc1ccc(C(=O)c2sc(Nc3ccccc3)nc2N)cc1OC	0	?	0	?	70.8µM
c1ccc(CCCN2CCOCC2)cc1	?	20µM	?	0	50µM
CCC(=O)Nc1nc(C)nc(C)c1C(C)=O	0	0	0	0	44.7µM
COc1ccc(N2C(=O)CC(NC3CCCCNC3=O)C2=O)cc1 (configuration not stated)	0	0	0	0	11µM
O=C1[C@H]2[C@@H](c3ccccc3)N[C@]3(CCCN(Cc4ccc(Cl)cc4)C3=O)[C@H]2C(=O)N1Cc1ccccc1	-	-	-	0	-
COc1ccc(-c2ccc(N(C)C)cc2)cc1[C@H]1[C@H]2C=CC[C@@H](C)[C@@H]2C(=O)N1Cc1ccccc1	?	5.6µM	?	0	?
O=C(Nc1ccc2c(c1)OCCO2)N1CCN(c2ccc(F)cc2)CC1	?	0	0	0	0
COCCn1c(=NC(=O)c2ccc3c(c2)OCCO3)sc2cc(NC(C)=O)ccc21	0	0	0	0	0
O=C(O)c1ccccc1-c1ccccc1C(=O)NCc1ccco1	0	0	0	0	50.1µM
O=C(Cc1cccc2ccccc12)N/N=C/c1ccc2cccc(O)c2n1	0	0	0	0	0
CCOC(=O)c1ccc(NC(=O)c2nc[nH]c2C(=O)N(CC)CC)cc1	0	0	0	0	?
O=C(/C=C/c1ccco1)Nc1cccc(S(=O)(=O)N2CCOCC2)c1	0	0	0	0	0
Cn1cc(CC(=O)NCCCN2CCCC2)c2ccccc21	0	0	0	0	56µM
O=S(=O)(Nc1ccc(O)c(Sc2nc3ccccc3s2)c1)c1cccc2ccccc12	0	0	0	0	45µM
CC(=O)Nc1ccccc1-c1nc2ccc(C(=O)N3CCN(c4ccccc4)CC3)cc2[nH]c1=O	0	0	0	0	45µM
N#Cc1nc(-c2ccc(F)cc2)oc1N1CCCC1	0	0[11.4 µM]	?	0	?
C#CCOCCOCCOCCNc1nc(N2CCN(C(=O)[C@H]([C@@H](C)CC)n3cc([C@@H](N)CO)nn3)CC2)nc(N2CCN(C(=O)[C@H](Cc3cc4ccccc4[nH]3)n3cc([C@@H](N)C(C)CC)nn3)CC2)n1 (some centres not stated)	50.1µM	-	-	-	?
Cc1ccc(CNC(=O)CN(c2cccc(C)c2C)S(=O)(=O)c2ccccc2)cc1	0	0	0	0	0
S=c1[nH]nc(-c2cccnc2)n1/N=C/c1cccs1	0	3.5µM	0	0	4µM
Nc1nc(NCc2ccco2)nc(N2CCCC2)c1[N+](=O)[O-]	71µM	0	0	0	-

Screening data deposited in PubChem BioAssay by National Center for Advancing Translational Sciences (NCATS).
